Source: PubChem (National Center for Advancing Translational Sciences (NCATS))
Rows were chosen to be rich in hits. Some 1.8% of all compounds tested hit in one or more screens of this group.
TRPML1 inh – blocks the human TRPML1 channel; TRPML1-inducible cells, Ca2+ dye fluorescence, FDSS; hits give low values; inhibition of EC80 agonist-evoked calcium signal; activity change, negative = inhibition, % (test concentration not listed); AID 624415; Q9GZU1; hit rate 0.02% among 390,000; in the data active = activity change below about -50%; inconclusive = between about -30% and that limit;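 note: stimulus is agonist 54-4 at its EC80 concentration; % is set by controls: 0 for no effect and ±100 for the full control effect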
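TRPML1-DL cells, Tet-induced overnight (~16 h, 37 °C) at 1,500 cells/well, were loaded with Ca8 no-wash dye plus quencher for 45-90 min at room temperature. Compounds were pinned during FDSS kinetic reading; agonist 54-4 at EC80 (4 uM final) then added.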
GLP-1R agonist – GLP-1 receptor (human) agonism; HEK293 GLP-1R CRE-luciferase, luminescence, 4-6 h; cells express a hypersensitive GLP-1R form; AID 624172; Potency, µM (doses to about 45.6 µM), inactives show at the top dose activation, most hits filed as activators; hit rate 0.007% among 380,000; P43220; note: potency is the fitted concentration of half-maximal effect; % of control where 0% means no effect
Target sequence (P43220 whole entry, looked up): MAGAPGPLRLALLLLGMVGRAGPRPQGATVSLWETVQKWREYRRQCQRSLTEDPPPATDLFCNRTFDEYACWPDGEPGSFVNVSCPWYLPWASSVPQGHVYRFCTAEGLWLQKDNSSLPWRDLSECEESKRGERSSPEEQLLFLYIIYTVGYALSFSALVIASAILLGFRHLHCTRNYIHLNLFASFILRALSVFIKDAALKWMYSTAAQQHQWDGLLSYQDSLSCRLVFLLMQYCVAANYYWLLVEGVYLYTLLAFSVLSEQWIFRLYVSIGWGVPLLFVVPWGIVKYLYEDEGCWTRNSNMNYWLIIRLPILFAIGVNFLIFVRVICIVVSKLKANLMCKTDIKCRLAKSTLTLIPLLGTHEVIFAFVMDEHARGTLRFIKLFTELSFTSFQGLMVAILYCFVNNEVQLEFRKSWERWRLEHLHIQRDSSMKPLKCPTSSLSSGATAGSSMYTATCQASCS
GLP1R cytotox – cytotoxic in the GLP-1 receptor inverse agonist counter-screen. HEK293 cAMP-luciferase reporter cells, luminescence, 24 h. hit rate 0.13% among 410,000. Potency, µM (top dose mostly 38.3 µM), inactives show at the top dose activity change, negative = inhibition, most hits filed as inhibitors;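 note: loss of luciferase light is scored as toxicity; potency is the fitted concentration of half-maximal effect; % is set by controls: 0 for no effect and ±100 for the full control effect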
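Compound-treated cells are incubated 24 hr at 37 deg C under 5% CO2 after a 12 hour attachment period, then luciferase detection reagent is added and luminescence is measured following 12 min at room temperature; lowered signal indicates toxicity.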
TRPML1 agonist – agonists of human TRPML1 channel; Q9GZU1; TRPML1-expressing cells, Ca2+ dye fluorescence, FDSS; activation, % (no concentration beside the values); hit rate 0.12% among 410,000; AID 624414; in the data active = activation above about 50%; inconclusive = mostly about 30% to 49%; note: 0% is about no effect
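Agonist activity was taken from a 110 s kinetic Ca2+ dye read on the FDSS after pinning compounds onto TRPML1-DL cells. The cells were seeded at 1,500/well with Tet inducer, incubated about 16 h, then dye-loaded at room temperature.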
GLP1R inv ag – inverse agonists of human GLP-1 receptor | HEK293 GLP-1R CRE-luciferase, luminescence, 24 h; GLP-1R form is constitutively active | Potency, µM (titrated, usually from 38.3 µM), for the others: at the top dose activity change, negative = inhibition, most hits filed as inhibitors | hit rate 1.6% among 410,000; note: potency is the fitted concentration of half-maximal effect; % is set by controls: 0 for no effect and ±100 for the full control effect; nearly all actives have a fitted effect of over 55% in size
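Cells are plated, allowed 12 hours at 37 deg C, then treated with compounds for 24 hr before luciferase detection reagent is added and luminescence is read after 12 min at room temperature. The HEK293 line carries constitutively active GLP-1R with a cAMP-responsive reporter.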
The depositor's hits bear a star; i = inactive; ? = inconclusive; / = no result shown. Unless noted, calls come from the whole dose curve; as a rule, active = well fitted curve in the direction sought with a large enough effect; inconclusive = small, poorly fitted or top-dose-only effect, or another doubt; inactive = no such curve, though single readings can be large; an effect the other way counts as inactive or inconclusive.

SMILES	TRPML1 inh	GLP-1R agonist	GLP1R cytotox	TRPML1 agonist	GLP1R inv ag
COc1ccc(NC(=S)N2CCCN(Cc3cccc(Cl)c3)C2)cc1	12	13%	-6%	-1	8.9µM*
CN1CCCC(CC2Oc3ccccc3Sc3ccccc32)C1 (configuration not stated)	1	-3%	?	0	5.6µM*
Oc1ccc2nnc3c(Br)cnn3c2c1	0	-5%	i	87*	-12%
O=C(Nc1ccc(Cl)cc1)N1CCN(c2ccccc2)CC1	-1	1%	-8%	0	?
CCOc1nc(NC2CCCCC2)nc(NC(C)(C)C)n1	6	1%	4%	1	5.6µM*
CCn1nc(C)c2c(-c3ccccc3)cc(=O)n(C(C)C(=O)Nc3cccc(F)c3)c21 (configuration not stated)	6	/	0%	1	7.9µM*
Nc1[nH]c(=O)nc2c1ncn2C1OC(CO)C(O)C1O (configuration not stated)	/	/	/	0	/
O=C(Nc1ccccn1)c1ccc2c(c1)S(=O)(=O)c1ccccc1C2=O	30	0%	-1%	0	4%
O=C1CN(C(=O)c2ccccc2)C(c2ccccc2)c2cc(F)ccc2N1 (configuration not stated)	-11	12%	-9%	0	-20%
Cc1ccc(C)c(C(=O)Cn2ncc(Cl)c(Cl)c2=O)c1	1	-29%	10µM*	-1	0%
O=C(NC(=S)N1CCCCCC1)c1ccccc1Cl	34	0%	5µM*	0	?
COc1ccc([N+](=O)[O-])cc1NC(=S)NC(NC(=O)Cc1ccc(OC)c(OC)c1)C(Cl)(Cl)Cl (configuration not stated)	28	-5%	?	0	4.5µM*
CC(=O)Nc1sc2c(c1-c1nc3ccccc3s1)CCN(C(C)C)C2	19	-12%	-2%	10	?
CCCCCOC(=O)c1ccc(NC(=O)c2cccc(NC(=O)c3ccccc3C(=O)O)c2)cc1	-11	-1%	4%	-1	7.1µM*
O=C(Nc1ccc(/C=C/c2ccc(NC(=O)c3cc(S(=O)(=O)O)c4cccnc4c3O)cc2S(=O)(=O)O)c(S(=O)(=O)O)c1)c1cc(S(=O)(=O)O)c2cccnc2c1O	/	-1%	/	/	/
O=C(Nc1nc(-c2ccc(Cl)cc2Cl)cs1)c1ccc(OCC2CCCO2)cc1 (configuration not stated)	-8	5%	-1%	0	7.1µM*
O=C(Nc1ccc(NC(=O)N2CCN(c3ccccc3O)CC2)cc1)N1CCN(c2ccccc2O)CC1	2	10%	-25%	0	5µM*
Clc1cccc(NCc2nnc(SCc3ccccc3)o2)c1	-11	7%	1%	3	7.1µM*
Cc1ccc(C)c(OCCC(=O)Nc2cc(S(=O)(=O)N3CCCCC3)ccc2C)c1	4	14%	3%	-1	11µM*
Cc1cc(C)cc(NC(=S)NCC2CCN(C(C)c3ccccc3)C2)c1 (configuration not stated)	0	7%	-28%	-1	10µM*
O=C(c1ccccc1)C(c1ccccc1)[n+]1csc2ccccc21 (configuration not stated)	/	/	/	0	/
CC(C)(C)OC(=O)N1CCC(c2c(C(=O)NCc3cccs3)cnn2-c2cccc(F)c2)CC1	-22	/	-11%	1	?
COc1ccc2ccccc2c1CN1CCN(C(=O)c2ccccc2)CC1	-1	-3%	-8%	0	10µM*
Cc1ccc(S(=O)(=O)N2CCN(S(=O)(=O)c3ccc4c(c3)OCCCO4)CC2)cc1	/	/	/	-1	/
Cc1cc([N+](=O)[O-])cc2c1NC(=O)C2(O)N1CCCC(C)C1 (configuration not stated)	3	12%	?	1	-4%
COc1ccc(N2CCN(C(c3ccccc3)c3nnnn3C(C)C)CC2)cc1 (configuration not stated)	/	/	/	61*	/
CCCOc1ccc(CNC(=O)CN2C(=O)c3cccnc3Oc3ccc(C)cc32)cc1	1	/	-17%	2	?
CN(C(=O)CSc1cc(C(=O)c2nccn2C)c2ccccc2n1)c1ccccc1	-4	6%	?	1	10µM*
COc1cc2c(NC3CCN(C)CC3)nc(N3CCCN(C)CC3)nc2cc1OCCCN1CCCCC1	/	/	/	-1	/
N#CC(C#N)=C1NC2(CCCCC2)Cc2ccccc21	-8	15%	-10%	0	-4%
